Screening results as filed in PubChem BioAssay.
Only some compounds are listed: those with a hit (about 0.88% of all), similar ones and a draw of the others.
RECQ1 inh – inhibitors of human RECQ1 DNA helicase | 240,000 tested, 0.54% active | RECQ1 DNA unwinding, red fluorescence kinetic read | Potency, µM (highest dose often 57.3 µM), hits mostly inhibitors | P46063; further: nearly all actives have a fitted effect of over 30% in size
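50 nM RECQ1T1 preincubated 15 min with compound in Tris pH 8.0 buffer with MgCl2, DTT, Tween-20 and 2.5 ug/ml poly(dI-dC); started with 200 nM TAMRA/BHQ-2 forked duplex and 2 mM ATP. Unwinding read as fluorescence (525/598 nm), two reads 2 h apart.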
BLM helicase inh-1 – Bloom syndrome helicase (human) inhibition; recombinant BLM DNA unwinding, fluorescence dequenching; Potency, µM (series often up to 56.1 µM), most hits filed as inhibitors; 350,000 tested, 0.2% active; AID 2528; further: nearly all actives have a fitted effect of over 35% in size
APEX1 inh – inhibitors of human APE1 endonuclease; P27695; 350,000 tested, 0.35% active; recombinant APE1, TAMRA/BHQ-2 abasic DNA cleavage fluorescence; Potency, µM (series often up to 65.8 µM), most hits filed as inhibitors; AID 2517; further: nearly all actives have a fitted effect of over 55% in size
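Quantitative HTS: incision of a TAMRA/BHQ-2 double-stranded substrate bearing a tetrahydrofuran abasic site by 0.75 nM APE1 raises fluorescence. Substrate 50 nM final, added after 15 min compound preincubation at room temperature; progress as third-minus-first kinetic read difference.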
WRN helicase inh-1 – inhibitors of human WRN helicase; Q14191; WRN helicase unwinding, fluorescent forked duplex, kinetic; Potency, µM (highest dose often 114 µM), usual class: inhibitors; 360,000 tested, 0.46% active; further: nearly all actives have a fitted effect of over 55% in size
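WRN at 20 nM final was preincubated with compound for 15 min at room temperature; reaction started with 100 nM forked duplex oligonucleotide carrying fluorophore and quencher plus 2 mM ATP (final). Unwinding followed kinetically by red fluorescence (ex 525/em 598 nm).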
ERG-DNA inh – inhibitors of human ERG Ets domain-DNA interaction. P11308. fluorescence polarization, His-ERG Ets domain / labelled DNA. Potency, µM (highest dose often 76.9 µM), most hits filed as inhibitors. 370,000 tested, 0.028% active. AID 624246; active means well fitted inhibition curve with a large enough effect in the polarisation, with a control signal flat; inconclusive means small, poorly fitted or top-dose-only effect, or effect the other way, or a change in a side signal; inactive means no such curve, though single readings can be large or run the other way; the % refers to the polarisation;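 further: polarization taken with two DNA probes labelled with fluorescein and Texas red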
Target sequence (P11308 whole entry, looked up, the tested form may be a part): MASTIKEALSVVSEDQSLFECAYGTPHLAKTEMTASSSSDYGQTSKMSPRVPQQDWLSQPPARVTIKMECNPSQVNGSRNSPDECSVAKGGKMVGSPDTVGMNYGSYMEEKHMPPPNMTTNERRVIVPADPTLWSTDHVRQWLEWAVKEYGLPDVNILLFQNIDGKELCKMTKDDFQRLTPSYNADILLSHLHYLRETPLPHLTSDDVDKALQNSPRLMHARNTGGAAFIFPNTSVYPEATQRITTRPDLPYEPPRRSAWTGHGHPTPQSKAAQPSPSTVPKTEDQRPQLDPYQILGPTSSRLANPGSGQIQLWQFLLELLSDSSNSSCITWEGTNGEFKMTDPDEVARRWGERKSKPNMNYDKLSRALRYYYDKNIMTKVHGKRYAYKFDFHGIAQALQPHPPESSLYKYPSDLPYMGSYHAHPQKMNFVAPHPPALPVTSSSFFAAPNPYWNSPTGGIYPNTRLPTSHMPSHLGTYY
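His-tagged ERG Ets domain (1 uM in the protein solution; 300mM KCl, 50mM Tris-HCl, 1mM EDTA, 1mM DTT, pH 7.5) received compound, then a probe mix of 5 nM fluorescein-DNA and 100nM Texas-615-DNA. Fluorescence polarization was read for both dyes.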
KAT2A inh – inhibitors of human GCN5L2 histone acetyltransferase; Q92830; GCN5L2 HAT assay, ThioGlo1 CoA-SH fluorescence; Potency, µM (top dose mostly 58.9 µM), usual class: inhibitors; 390,000 tested, 0.21% active; AID 504327
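GCN5L2 (20nM final) in 50mM HEPES, 0.1mM EDTA pH 7.5, 0.01% Tween-20 was preincubated 15 min at room temperature with compound, then given ThioGlo1 (50uM), H3(1-25) peptide (75uM) and acetyl-CoA (70uM); CoA-thiol fluorescence (Ex340/Em540) was read at 0 and 20 min.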
WRN helicase inh-2 – confirmation of human WRN helicase inhibitors | shares compounds with WRN helicase inh-1 | Potency, µM (titrated, usually from 57.1 µM), usual class: inhibitors | WRN helicase DNA unwinding, fluorescence kinetic | 610 tested, 63% active; further: nearly all actives have a fitted effect of over 65% in size
TO displacement – DNA binding via thiazole orange displacement | AID 720499 | thiazole orange DNA binding displacement, fluorescence | 610 tested, 10% active | shares compounds with WRN helicase inh-1 | Potency, µM (top dose mostly 57.1 µM), most hits filed as inhibitors;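 further: drop in dye fluorescence marks compound binding to DNA; nearly all actives have a fitted effect of over 60% in size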
BLM helicase inh-2 – blocks human BLM helicase in WRN counterscreen. shares compounds with WRN helicase inh-1. Recombinant BLM helicase DNA unwinding, red fluorescence. Potency, µM (series often up to 57.1 µM), most hits filed as inhibitors. 610 tested, 60% active. AID 720503; further: nearly all actives have a fitted effect of over 60% in size
Numbers stand for hits; - = inactive; ? = inconclusive; . = no result shown; [ ] = another dose, or the depositor's remark. Unless noted, the call rests on the fitted dose curve; in most records, active means well fitted curve in the direction sought with a large enough effect; inconclusive means small, poorly fitted or top-dose-only effect, or another doubt; inactive means no such curve, though single readings can be large; an effect the other way counts as inactive or inconclusive.

SMILES	RECQ1 inh	BLM helicase inh-1	APEX1 inh	WRN helicase inh-1	ERG-DNA inh	KAT2A inh	WRN helicase inh-2	TO displacement	BLM helicase inh-2
CN1/C(=C\C=O)C(C)(C)c2ccccc21	-	-	-	-	-	-	.	.	.
COc1ccc(Nc2nc(N)c3cc(OC)c(OC)cc3n2)cc1	.	15.8µM	.	.	-	-	21.5µM	?	21.5µM
CCCCCCCCN1C(=O)[C@H](CC(=O)N2CCN(C(=O)OCC)CC2)C[C@@]2(C(=O)OC)CCCCC=C12	.	.	.	-	.	.	.	.	.
COc1ccc(CCNc2ncnc3cc(OC)c(OC)cc23)cc1OC	-	-	-	-	-	-	.	.	.
CC[n+]1c(/C=C/C=C/N(C(C)=O)c2ccccc2)sc2cc(OC)ccc21	-	?	-	?	.	-	24.1µM	-	21.5µM
Cc1cc(=O)[nH]c(SCC(=O)NCc2ccco2)n1	-	-	?	19µM	-	-	?	-	22µM
COc1cccc2c1C(=O)c1c(O)c3c(c(O)c1C2=O)CC(O)(C(=O)CO)CC3OC1CC(N(C)C)C(O)C(C)O1 (centres undefined)	.	.	.	2.99µM	?	.	17.1µM	-	27.1µM
NC(=O)c1ccc(NC(=O)COC(=O)/C=C/c2ccc(Br)o2)cc1	.	.	-	32µM	-	?	?	-	17µM
Cc1ccc(NC(=O)COC(=O)/C=C/c2ccc(Br)o2)cc1S(=O)(=O)N(C)C	-	-	?	-[11.6 µM]	-	-	.	.	.
O=C(Nc1cccc(C(=O)N2CCN(c3ccc(Cl)cc3)CC2)c1)c1nsc2ccccc12	.	-	.	.	-	-	.	.	.
O=C(CCSCCC(=O)NCc1ccco1)NCc1ccco1	-	-	?	13µM	-	-	22µM	-	17µM
CCc1cc(C(=O)N=Nc2c(O)[nH]c3ccc([N+](=O)[O-])cc23)c2ccccc2n1	-	18µM	-	?	-	-	19µM	15µM	17µM
COC(=O)c1ccccc1-c1ccc(/C=N/NC(=O)c2cc3ccccc3o2)o1	-	-	-	-	.	-	.	.	.
O=C(O)CSC1CC(=O)N(c2ccc(Cl)cc2)C1=O (centres undefined)	-	-	-	-	-	-	.	.	.
CCOc1ccccc1-n1c(=O)c2ccccc2c2ccccc2c1=O	-	-	-	?	-	-	-	-	-
COC(=O)NC(c1cccc(C)c1)[C@]1(C(C)=O)CCCC1=O (some centres undefined)	-[11.5 µM]	-[12.4 µM]	?	.	.	.	.	.	.
Cc1ccc(/C=C(\CCC(=O)O)c2nc3ccccc3s2)cc1[N+](=O)[O-]	-	-	-	-	-	-	.	.	.
COc1ccc2[nH]c(=O)c(-c3noc(-c4ccccc4)n3)cc2c1	-	-	-	?	-	-	21.5µM	-	6.07µM
CCCN1C(=O)/C(=C/C=C2\N(CC)c3ccccc3C2(C)C)SC1=S	-	-	-	18.9µM	-	-	21.5µM	-	21.5µM
Oc1ccc(C2=Nn3c(nnc3-c3ccco3)SC2)cc1O	-	?	-	11µM	-	-	15µM	-	17µM
Cc1nnc(Sc2cc(NCCCO)c([N+](=O)[O-])c3nonc23)s1	-	-	-	22µM	-	-	?	-	?
Cc1ccc(-c2cc(C(=O)O)c3cc(Br)ccc3n2)o1	?	-	-	35µM	-	?	15µM	-	?
O=C(CCSCc1ccccc1Cl)NCc1ccco1	-	-	-	-	-	-	.	.	.
CC(C)CC(=O)NC1(C(F)(F)F)C(=O)Nc2c1c(=O)[nH]c(=O)n2-c1ccccc1 (centres undefined)	.	-	.	.	-	-	.	.	.
CCN(CC)c1ccc(/C=C2\C(=O)c3ccc(C(=O)O)cc3C2=O)cc1	-	-	?	40µM	?	-	22µM	-	?
SMILES	RECQ1 inh	BLM helicase inh-1	APEX1 inh	WRN helicase inh-1	ERG-DNA inh	KAT2A inh	WRN helicase inh-2	TO displacement	BLM helicase inh-2
Cc1ccc(-c2csc(NS(=O)(=O)c3cccc(F)c3)n2)o1	.	.	-	32µM	-	?	24µM	-	?
CC(C)(C)N(Cc1ccc2c(c1)OCO2)C(=O)/C=C\S(=O)c1ccccc1 (centres undefined)	.	.	.	?	.	.	12.1µM	-	24.1µM
O=[N+]([O-])c1c(NCCCO)cc(Sc2nc3ccccc3s2)c2nonc12	-	-	-	19µM	-	?	?	-	?
C=CCN1C(=O)/C(=C/c2ccc(O)cc2)S/C1=N/c1nccs1	-	-	-	-	-	-	.	.	.
CCOC(=O)C(C)N1C(=O)S/C(=C\c2ccc(-c3ccccc3C(=O)O)o2)C1=O (centres undefined)	.	-	5.97µM	25.1µM	-	-	15.2µM	-	21.5µM
CCOc1ccccc1C(=O)NCc1ccc2c(c1)CCN2C(C)=O	.	-	.	.	-	-	.	.	.
Cn1c(SCCC#N)nnc1-c1ccc(F)cc1	-	-	-	.	.	-	.	.	.
O=C(CNC(=O)Cc1ccccc1)N=Nc1c(O)[nH]c2ccccc12	.	-	-	-	-	-	.	.	.
Cn1c(=O)c2c([nH]c(=O)n2Cc2ccc(Cl)cc2Cl)n(C)c1=O	.	-	.	.	-	-	.	.	.
COc1cccc(/C=C(\C#N)c2nc3ccc(C)cc3[nH]2)c1OCC(=O)O	.	-	-	?	-	?	6.81µM	-	-
O=C(O)c1ccc(-n2cccc2/C=N\NC(=O)c2cc3cc(Br)ccc3o2)cc1	?	-	3.5µM	40µM	-	?	15µM	-	5.4µM
CC(C)(C)NC(=O)CN(C(=O)CNS(=O)(=O)c1ccc(Cl)cc1)c1ccc2c(c1)OCCO2	.	-	-	-	-	-	.	.	.
Cc1ccc2nc(CSc3nnc(-c4ccco4)n3-c3ccccc3)cc(=O)n2c1	.	.	.	-	-	.	.	.	.
COc1ccc(N=C2NC(=O)/C(=C/c3ccco3)S2)cc1	-	-	-	-	-	-	.	.	.
COc1cc(N=Nc2ccc(C)cc2S(N)(=O)=O)c(C)cc1N	.	.	.	?	-	.	.	.	.
COc1ccc(-c2cc(=O)oc3c(O)c(O)ccc23)cc1	.	10µM	-	12.6µM	-	-	5.41µM	-	3.83µM
O=C(NCCCN1CCOCC1)c1sc2cc([N+](=O)[O-])ccc2c1Cl	-	-	-	28µM	-	?	-	-	?
CCc1ccc(-n2nnnc2SCC(=O)Nc2ccc(NC(C)=O)cc2)cc1	.	-	-	-	-	-	.	.	.
O=C1NC(=Nc2ccccc2)/C(=C/c2ccco2)S1	-	-	-	-	-	-	.	.	.
O=C1Nc2c(c(=O)[nH]c(=O)n2-c2ccccc2)C1(NS(=O)(=O)c1ccc(Cl)cc1)C(F)(F)F (centres undefined)	.	-	.	.	-	-	.	.	.
